Experimental data from the supplement of paper PMC11732987, “Enantioselective OTUD7B fragment discovery through chemoproteomics screening and high-throughput optimisation” (Communications Chemistry, 2025).

Key:
Assay in all cases: log2 ratio of Biotin-Ahx-Ub-VS probe labelling (fragment/DMSO); higher = less target engagement (more negative = stronger competition), active = hit call of the paper (q ≤ 0.05, log2 ratio ≤ -1)
Conditions in all cases: compound concentration: 200 uM; treatment time: 3 h
[1] = biological target: T1, USP42 (UniProt Q9H9J4)
T1 sequence (whole entry): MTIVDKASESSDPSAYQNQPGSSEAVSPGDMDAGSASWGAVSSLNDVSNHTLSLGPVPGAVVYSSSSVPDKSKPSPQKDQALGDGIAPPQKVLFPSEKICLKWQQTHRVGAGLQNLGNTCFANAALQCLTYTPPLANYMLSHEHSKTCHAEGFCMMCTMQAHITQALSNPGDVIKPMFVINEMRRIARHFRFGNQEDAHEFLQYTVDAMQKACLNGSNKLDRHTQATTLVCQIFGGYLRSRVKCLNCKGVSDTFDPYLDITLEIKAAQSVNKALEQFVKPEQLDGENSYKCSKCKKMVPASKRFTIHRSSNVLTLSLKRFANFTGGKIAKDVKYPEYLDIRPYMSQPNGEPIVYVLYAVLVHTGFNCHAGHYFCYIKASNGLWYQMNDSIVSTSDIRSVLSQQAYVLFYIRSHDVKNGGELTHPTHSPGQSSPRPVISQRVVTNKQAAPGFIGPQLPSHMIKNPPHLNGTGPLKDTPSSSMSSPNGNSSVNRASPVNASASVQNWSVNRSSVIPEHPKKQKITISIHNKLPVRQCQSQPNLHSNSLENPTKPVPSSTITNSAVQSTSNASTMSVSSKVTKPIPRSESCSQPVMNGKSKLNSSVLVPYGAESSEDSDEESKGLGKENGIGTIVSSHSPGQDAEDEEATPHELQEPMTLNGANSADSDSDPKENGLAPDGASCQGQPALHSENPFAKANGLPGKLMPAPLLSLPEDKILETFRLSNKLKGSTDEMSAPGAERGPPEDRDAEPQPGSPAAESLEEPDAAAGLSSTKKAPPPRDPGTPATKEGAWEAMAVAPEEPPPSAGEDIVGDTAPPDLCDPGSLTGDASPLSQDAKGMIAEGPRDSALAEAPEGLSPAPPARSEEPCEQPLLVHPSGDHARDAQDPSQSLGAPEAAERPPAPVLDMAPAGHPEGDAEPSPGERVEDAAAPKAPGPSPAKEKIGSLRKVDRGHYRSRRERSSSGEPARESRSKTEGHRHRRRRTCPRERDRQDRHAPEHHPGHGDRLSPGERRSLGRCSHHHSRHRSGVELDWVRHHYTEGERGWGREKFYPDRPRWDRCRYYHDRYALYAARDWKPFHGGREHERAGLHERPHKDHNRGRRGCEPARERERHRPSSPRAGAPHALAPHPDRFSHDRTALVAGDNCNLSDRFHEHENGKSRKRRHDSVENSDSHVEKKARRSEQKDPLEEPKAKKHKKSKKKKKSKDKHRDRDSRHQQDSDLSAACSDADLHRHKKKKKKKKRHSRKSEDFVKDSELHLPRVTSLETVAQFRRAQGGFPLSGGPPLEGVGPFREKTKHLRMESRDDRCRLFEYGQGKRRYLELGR
How it was run: (§1)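 Fragment (200 µM) or vehicle was incubated for 3 h with triplicate HEK293T lysate samples of 495 µg, which were then treated with Biotin-Ahx-Ub-VS at 0.5 µM final for 1 h. Labelled DUBs were enriched on NeutrAvidin, digested with LysC and trypsin, and analysed by diaPASEF LC-MS/MS. Values are average log2 fragment/vehicle ratios from an unpaired t-test on global-median-normalised Spectronaut label-free quantities, using proteins with ≥2 unique peptides.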

[2] = biological target: USP46 (UniProt P62068)
Sequence of USP46 (P62068 whole entry): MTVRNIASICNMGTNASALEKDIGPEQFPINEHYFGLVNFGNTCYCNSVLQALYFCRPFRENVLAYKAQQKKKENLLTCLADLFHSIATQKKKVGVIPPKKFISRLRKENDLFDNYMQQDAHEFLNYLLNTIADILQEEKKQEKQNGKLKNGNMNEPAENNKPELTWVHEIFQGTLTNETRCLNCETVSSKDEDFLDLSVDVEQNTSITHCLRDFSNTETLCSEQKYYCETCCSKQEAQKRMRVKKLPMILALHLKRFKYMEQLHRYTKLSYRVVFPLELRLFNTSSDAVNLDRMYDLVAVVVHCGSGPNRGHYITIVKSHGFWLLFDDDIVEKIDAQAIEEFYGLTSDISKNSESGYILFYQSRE
How it was run: as §1

[3] = biological target: T2, USP47 (UniProt Q96K76)
T2 sequence (whole entry): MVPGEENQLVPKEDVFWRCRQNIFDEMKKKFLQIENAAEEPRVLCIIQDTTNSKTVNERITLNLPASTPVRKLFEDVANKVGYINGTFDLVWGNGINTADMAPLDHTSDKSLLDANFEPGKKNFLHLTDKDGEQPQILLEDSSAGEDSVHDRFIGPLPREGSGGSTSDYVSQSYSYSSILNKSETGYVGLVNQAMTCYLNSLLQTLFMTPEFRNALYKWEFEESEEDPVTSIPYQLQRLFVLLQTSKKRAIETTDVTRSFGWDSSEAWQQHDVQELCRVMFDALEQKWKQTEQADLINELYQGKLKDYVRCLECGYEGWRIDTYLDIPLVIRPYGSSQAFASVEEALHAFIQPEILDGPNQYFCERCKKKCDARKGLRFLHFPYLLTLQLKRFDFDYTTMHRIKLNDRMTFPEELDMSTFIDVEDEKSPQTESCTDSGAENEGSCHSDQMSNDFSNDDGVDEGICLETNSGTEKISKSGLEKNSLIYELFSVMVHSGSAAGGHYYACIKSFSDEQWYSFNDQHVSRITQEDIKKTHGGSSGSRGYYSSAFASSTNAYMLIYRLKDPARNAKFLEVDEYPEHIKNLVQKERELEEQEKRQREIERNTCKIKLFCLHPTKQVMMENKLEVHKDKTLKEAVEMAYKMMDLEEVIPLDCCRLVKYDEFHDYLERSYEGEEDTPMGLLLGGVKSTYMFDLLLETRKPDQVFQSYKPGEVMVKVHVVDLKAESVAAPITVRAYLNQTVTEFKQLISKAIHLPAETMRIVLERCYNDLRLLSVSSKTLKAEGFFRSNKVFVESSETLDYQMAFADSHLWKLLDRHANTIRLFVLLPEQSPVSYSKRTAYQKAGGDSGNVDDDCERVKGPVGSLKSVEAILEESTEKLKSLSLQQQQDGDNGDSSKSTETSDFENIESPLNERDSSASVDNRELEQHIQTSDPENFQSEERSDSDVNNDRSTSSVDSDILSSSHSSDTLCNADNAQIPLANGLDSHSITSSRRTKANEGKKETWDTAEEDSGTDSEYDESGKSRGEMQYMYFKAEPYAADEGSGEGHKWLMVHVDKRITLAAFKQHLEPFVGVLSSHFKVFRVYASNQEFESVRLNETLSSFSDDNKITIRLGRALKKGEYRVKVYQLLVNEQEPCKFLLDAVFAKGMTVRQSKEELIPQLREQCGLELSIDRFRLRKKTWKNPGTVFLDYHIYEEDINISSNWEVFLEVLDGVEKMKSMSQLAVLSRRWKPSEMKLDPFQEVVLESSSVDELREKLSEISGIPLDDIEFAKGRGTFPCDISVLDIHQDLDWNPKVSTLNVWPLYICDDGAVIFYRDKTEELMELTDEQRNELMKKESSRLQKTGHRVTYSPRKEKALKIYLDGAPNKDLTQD
How it was run: as §1

[4] = biological target: T3, USP48 (UniProt Q86UV5)
T3 sequence (whole entry): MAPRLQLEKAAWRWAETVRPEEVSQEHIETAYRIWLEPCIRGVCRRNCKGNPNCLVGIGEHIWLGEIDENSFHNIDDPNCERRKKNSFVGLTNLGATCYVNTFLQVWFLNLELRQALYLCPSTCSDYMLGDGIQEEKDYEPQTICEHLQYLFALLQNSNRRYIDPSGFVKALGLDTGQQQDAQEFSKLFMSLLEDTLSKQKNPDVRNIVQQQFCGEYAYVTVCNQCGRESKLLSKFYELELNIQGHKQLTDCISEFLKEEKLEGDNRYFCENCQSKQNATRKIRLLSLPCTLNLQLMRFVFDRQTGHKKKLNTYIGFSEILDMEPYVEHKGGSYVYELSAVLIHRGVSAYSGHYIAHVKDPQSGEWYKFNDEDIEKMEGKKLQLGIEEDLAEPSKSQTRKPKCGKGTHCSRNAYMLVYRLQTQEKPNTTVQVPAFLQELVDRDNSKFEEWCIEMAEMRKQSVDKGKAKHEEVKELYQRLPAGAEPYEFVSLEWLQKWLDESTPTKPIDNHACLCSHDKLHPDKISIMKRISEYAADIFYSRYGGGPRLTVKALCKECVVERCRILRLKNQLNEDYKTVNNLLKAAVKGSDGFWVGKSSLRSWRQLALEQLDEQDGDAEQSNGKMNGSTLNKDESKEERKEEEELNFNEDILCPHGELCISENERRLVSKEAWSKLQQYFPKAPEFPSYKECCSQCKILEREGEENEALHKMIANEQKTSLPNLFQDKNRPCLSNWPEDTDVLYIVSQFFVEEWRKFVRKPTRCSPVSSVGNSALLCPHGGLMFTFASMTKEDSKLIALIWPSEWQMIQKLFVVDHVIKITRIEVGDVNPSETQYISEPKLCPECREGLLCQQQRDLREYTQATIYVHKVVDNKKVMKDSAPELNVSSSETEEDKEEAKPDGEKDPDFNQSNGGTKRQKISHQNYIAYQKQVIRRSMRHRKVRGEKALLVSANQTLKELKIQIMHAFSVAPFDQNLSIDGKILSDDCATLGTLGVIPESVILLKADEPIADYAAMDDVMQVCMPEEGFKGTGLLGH
How it was run: as §1

[5] = biological target: T4, USP5 (UniProt P45974)
T4 sequence (whole entry): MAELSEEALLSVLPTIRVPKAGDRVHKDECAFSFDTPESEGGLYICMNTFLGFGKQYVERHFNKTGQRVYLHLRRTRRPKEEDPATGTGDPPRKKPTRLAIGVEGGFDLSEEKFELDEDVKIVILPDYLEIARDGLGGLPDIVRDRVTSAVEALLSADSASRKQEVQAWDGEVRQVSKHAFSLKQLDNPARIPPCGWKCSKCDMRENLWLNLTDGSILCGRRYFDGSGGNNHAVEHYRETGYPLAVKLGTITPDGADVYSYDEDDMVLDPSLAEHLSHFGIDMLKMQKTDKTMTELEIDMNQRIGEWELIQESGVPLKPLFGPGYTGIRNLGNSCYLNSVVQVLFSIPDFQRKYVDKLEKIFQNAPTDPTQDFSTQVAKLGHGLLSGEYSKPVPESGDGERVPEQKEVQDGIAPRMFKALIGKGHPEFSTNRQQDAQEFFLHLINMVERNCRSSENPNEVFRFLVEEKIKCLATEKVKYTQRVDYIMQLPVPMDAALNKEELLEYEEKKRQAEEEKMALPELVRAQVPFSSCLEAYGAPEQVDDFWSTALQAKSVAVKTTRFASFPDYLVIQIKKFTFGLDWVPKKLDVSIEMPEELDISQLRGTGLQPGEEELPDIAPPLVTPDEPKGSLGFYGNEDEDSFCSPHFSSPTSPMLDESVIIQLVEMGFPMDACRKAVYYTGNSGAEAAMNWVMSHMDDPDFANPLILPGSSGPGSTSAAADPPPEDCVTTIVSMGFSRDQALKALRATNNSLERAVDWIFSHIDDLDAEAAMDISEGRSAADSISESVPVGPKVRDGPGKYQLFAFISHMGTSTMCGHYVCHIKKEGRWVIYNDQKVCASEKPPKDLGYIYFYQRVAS
How it was run: as §1

[6] = biological target: USP54 (UniProt Q70EL1)
Sequence of USP54 (Q70EL1 whole entry): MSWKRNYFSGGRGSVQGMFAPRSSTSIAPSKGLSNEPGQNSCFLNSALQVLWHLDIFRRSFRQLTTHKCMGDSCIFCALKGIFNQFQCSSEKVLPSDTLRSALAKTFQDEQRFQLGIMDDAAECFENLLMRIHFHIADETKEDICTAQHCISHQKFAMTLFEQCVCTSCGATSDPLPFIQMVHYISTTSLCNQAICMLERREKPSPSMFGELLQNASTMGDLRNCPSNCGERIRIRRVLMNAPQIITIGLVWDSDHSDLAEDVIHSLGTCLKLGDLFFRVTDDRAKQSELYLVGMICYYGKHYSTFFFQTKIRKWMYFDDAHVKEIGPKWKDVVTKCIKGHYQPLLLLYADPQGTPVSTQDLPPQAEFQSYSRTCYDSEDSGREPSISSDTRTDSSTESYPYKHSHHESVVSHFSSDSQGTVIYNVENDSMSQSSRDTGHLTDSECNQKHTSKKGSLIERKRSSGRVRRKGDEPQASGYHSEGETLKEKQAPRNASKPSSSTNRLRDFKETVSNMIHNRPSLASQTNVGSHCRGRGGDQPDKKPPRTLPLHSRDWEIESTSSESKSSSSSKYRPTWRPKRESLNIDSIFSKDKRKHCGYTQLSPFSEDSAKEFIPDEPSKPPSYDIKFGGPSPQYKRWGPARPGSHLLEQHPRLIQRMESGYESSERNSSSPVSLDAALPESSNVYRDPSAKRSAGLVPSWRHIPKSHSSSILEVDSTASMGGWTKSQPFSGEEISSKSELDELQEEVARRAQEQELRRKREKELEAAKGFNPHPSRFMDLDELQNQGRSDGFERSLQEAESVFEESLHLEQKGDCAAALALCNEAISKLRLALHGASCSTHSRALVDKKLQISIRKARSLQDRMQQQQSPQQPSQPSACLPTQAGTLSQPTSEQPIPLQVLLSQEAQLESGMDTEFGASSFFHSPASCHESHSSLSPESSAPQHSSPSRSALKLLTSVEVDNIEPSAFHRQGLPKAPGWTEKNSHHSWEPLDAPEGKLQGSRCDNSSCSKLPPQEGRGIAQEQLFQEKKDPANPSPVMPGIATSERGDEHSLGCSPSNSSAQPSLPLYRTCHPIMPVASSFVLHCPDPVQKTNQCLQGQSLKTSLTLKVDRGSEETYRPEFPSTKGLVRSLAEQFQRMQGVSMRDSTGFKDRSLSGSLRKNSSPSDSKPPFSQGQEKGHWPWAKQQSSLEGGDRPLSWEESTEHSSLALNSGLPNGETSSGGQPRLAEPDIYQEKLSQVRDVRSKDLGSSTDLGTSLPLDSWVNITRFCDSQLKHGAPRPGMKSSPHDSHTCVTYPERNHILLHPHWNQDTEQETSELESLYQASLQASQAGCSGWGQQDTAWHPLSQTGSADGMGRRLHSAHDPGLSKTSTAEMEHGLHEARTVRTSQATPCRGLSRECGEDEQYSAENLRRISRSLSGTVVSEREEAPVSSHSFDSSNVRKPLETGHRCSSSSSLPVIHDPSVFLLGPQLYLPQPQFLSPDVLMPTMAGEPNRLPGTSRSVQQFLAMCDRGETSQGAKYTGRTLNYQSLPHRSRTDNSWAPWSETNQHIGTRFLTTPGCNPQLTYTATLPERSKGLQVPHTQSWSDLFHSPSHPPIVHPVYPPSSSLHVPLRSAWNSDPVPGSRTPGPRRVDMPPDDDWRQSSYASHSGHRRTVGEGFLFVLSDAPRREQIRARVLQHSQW
How it was run: as §1

[7] = biological target: USP7 (UniProt Q93009)
Sequence of USP7 (Q93009 whole entry, looked up): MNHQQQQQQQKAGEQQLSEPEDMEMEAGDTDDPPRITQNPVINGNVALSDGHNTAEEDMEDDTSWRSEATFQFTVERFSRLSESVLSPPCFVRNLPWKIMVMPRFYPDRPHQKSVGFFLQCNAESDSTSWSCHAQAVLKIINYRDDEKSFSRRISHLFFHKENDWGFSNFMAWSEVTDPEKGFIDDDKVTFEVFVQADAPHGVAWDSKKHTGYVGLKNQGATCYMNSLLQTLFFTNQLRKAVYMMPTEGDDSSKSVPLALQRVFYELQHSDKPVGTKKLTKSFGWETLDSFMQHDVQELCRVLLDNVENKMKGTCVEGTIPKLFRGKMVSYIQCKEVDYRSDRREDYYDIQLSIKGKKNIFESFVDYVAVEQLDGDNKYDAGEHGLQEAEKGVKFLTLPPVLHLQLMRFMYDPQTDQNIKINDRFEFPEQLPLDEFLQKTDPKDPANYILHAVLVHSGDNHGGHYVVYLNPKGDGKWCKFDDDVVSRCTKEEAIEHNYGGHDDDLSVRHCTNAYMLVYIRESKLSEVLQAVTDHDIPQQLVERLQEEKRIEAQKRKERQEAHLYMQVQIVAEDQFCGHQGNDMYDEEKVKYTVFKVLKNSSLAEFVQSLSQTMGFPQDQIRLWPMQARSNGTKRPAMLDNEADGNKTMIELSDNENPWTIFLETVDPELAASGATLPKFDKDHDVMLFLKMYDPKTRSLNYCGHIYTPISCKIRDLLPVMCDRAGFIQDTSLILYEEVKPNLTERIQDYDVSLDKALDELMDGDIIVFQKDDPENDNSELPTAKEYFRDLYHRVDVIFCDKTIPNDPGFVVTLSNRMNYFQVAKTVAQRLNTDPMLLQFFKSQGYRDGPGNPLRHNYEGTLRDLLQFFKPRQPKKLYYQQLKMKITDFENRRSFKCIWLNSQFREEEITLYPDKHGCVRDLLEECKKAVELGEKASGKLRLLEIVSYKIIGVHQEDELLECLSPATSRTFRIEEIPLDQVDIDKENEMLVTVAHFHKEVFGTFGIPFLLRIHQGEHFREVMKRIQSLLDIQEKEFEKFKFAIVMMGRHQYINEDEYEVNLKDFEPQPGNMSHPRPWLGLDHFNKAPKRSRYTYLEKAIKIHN
How it was run: as §1

[8] = biological target: T5, USP8 (UniProt P40818)
T5 sequence (whole entry): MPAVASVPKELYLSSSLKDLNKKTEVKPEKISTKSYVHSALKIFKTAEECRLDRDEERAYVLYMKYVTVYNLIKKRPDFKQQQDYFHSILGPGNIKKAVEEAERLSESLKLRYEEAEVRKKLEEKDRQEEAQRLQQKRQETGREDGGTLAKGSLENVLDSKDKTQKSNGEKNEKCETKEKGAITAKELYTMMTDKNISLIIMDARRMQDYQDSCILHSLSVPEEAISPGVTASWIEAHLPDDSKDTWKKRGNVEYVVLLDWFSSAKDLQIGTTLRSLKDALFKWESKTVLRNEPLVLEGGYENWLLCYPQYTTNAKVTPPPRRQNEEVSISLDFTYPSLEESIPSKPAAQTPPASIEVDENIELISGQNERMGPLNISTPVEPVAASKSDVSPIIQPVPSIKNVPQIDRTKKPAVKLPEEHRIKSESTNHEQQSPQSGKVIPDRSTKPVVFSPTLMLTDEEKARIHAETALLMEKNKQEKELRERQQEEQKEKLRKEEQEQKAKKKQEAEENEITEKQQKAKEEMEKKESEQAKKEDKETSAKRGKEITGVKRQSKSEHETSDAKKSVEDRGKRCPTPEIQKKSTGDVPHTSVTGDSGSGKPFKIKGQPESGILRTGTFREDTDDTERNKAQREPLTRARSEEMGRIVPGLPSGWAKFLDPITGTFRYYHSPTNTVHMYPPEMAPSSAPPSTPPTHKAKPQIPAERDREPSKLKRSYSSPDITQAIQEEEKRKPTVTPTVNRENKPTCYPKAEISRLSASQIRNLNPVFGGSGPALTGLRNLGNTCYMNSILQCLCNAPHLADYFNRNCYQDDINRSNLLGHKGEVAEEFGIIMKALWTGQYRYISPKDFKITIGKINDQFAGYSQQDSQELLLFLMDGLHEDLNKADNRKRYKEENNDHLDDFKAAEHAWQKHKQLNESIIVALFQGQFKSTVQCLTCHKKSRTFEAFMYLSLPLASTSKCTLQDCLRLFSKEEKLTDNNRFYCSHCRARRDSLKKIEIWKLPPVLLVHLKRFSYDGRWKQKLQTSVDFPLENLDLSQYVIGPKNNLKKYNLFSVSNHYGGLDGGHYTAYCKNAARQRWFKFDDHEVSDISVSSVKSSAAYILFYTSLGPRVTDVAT
How it was run: as §1

[9] = biological target: USP9X (UniProt Q93008)
How it was run: as §1

[10] = biological target: UniProt O00487
Sequence of UniProt O00487 (O00487 whole entry): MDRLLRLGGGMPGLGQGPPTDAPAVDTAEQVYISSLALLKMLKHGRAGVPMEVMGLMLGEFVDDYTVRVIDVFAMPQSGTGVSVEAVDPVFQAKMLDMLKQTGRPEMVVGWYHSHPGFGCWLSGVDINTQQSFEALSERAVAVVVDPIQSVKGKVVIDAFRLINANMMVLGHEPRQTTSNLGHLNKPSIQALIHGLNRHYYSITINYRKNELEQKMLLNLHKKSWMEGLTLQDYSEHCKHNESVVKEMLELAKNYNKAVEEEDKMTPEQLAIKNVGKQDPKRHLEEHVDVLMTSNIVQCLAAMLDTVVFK
How it was run: as §1

Measured: log2 ratio of Biotin-Ahx-Ub-VS probe labelling

C[C@H]1CN(C(=O)CCl)CCN1C(=O)c1cnn(C)c1.Cl
inactive: [1] 0.109 | [2] -0.0724 | [3] -0.522 | [4] -0.436 | [5] 0.184 | [6] -0.0291 | [7] -0.353 | [8] -0.184 | [9] -0.221 | [10] -0.129
